According to PubChem BioAssay (NCATS):
Results filed as inconclusive are left out. Unless noted, calls come from the whole dose curve; as a rule, active = well fitted curve in either direction with a large enough effect (not every such curve was filed as active); inconclusive = small, poorly fitted or top-dose-only effect, or another doubt; inactive = flat fitted curve, though single readings scatter.

Tests used:
[1] = AP1 Signaling Pathway (AID 357); settings: ME-180 AP-1-bla reporter, EGF-induced, beta-lactamase ratio, 5 h; at 17.2 µM (top of the series) unless noted; note: % is set by controls: 0 for no effect and ±100 for the full control effect
How it was run: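 AP-1-bla ME-180 cells with beta-lactamase reporter under AP-1 response element, stimulated with EC50 EGF; compounds titrated, 5 hours at 37 degrees Celsius. CCF4 read at 460/530 nm ratio; positive and negative modulators judged by AC50.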

[2] = NFAT Signaling Pathway (AID 444); settings: Jurkat NFAT-bla M1, carbachol, beta-lactamase ratio, 5 h; at 17.2 µM (top of the series) unless noted;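 note: carbachol stimulus at about its EC50 of 1 µM final; % is set by controls: 0 for no effect and ±100 for the full control effect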
How it was run: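 Jurkat cells with NFAT-driven β-lactamase reporter and co-expressed M1 receptor, stimulated with carbachol (final 1 uM, ~EC50), compound titration, 5 h at 37 °C. CCF4 loaded 1 h at RT; 460/530 nm ratio gave %activity and AC50.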

[3] = Stat Signaling Pathway (AID 446); settings: ME-180 SIE beta-lactamase reporter, IL-6 stimulated, 5 h; at 17.2 µM (top of the series) unless noted;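 note: ME-180 cervical cancer cells given 40 pM IL-6 alongside compound; SIE-controlled beta-lactamase reporter measured as 460/530 nm FRET emission ratio; % is set by controls: 0 for no effect and ±100 for the full control effect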
How it was run: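 ME-180 SIE-bla cells; overnight plating; cpd + IL-6 40 pM, 5 h, 37 C; LiveBLAzer 2.5 h RT; 460/530 nm emission ratio. Normalized to 300 pM IL-6 and 125 nM JAK inhibitor controls.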

[4] = target: Glucocorticoid receptor (Homo sapiens) (UniProt P04150); experiment: GR-GFP Redistribution (AID 450;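 active = compounds whose dose series gives a full or clear partial fitted curve of increased nuclear translocation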; note: potency is the fitted concentration of half-maximal effect)
Sequence of Glucocorticoid receptor (Homo sapiens) (P04150 whole entry, looked up): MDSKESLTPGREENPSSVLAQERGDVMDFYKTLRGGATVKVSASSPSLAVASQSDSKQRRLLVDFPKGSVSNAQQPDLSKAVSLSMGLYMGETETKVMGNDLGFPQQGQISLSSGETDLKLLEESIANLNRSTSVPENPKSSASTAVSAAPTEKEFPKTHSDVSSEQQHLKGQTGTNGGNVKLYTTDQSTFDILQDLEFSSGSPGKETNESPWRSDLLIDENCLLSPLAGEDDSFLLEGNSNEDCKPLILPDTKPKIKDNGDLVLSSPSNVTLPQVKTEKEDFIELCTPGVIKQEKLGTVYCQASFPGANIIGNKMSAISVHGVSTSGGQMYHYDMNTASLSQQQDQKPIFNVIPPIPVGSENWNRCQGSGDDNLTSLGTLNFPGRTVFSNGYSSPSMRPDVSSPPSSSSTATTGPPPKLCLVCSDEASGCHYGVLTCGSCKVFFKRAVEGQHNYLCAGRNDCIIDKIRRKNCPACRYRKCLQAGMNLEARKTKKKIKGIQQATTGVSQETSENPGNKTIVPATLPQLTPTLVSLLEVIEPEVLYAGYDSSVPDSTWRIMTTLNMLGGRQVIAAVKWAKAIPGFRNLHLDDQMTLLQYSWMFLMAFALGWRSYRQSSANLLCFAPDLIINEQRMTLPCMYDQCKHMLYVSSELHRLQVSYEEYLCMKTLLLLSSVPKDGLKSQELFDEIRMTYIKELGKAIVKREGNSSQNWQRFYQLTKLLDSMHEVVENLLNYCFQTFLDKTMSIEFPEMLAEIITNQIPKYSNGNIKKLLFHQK

O=C(NCCN1CCOCC1)c1cc2n(n1)C(C(F)(F)F)CC(c1ccc(F)cc1)N2 (stereo not given)
inactive: activity change, negative = inhibition [1] 2.33% | activity change, negative = inhibition [2] 0.228% | activity, negative = inhibition [3] 8.95% | Potency [4] > 20.6 µM

CCOC(=O)c1ccc(N2CC(O)=C(c3nc4ccccc4c(=O)[nH]3)C2=N)cc1
inactive: activity change, negative = inhibition [1] -27.9% | activity change, negative = inhibition [2] -8.54% | activity, negative = inhibition [3] -21.7% | Potency [4] > 20.6 µM

Cc1c(OCc2ccccc2)c(=O)ccn1Cc1ccccc1
inactive: activity change, negative = inhibition [1] -8.27% | activity change, negative = inhibition [2] -0.234% | activity, negative = inhibition [3] 1.99% | Potency [4] > 20.6 µM

COc1ccc(-c2cc3nc4n(c(=O)c3s2)CCOC4)cc1
inactive: activity change, negative = inhibition [1] 18.4% | activity change, negative = inhibition [2] -10.1% | activity, negative = inhibition [3] 0.631% | Potency [4] > 20.6 µM

CC1(C)Cc2c(sc3ncn4nnnc4c23)CO1
inactive: activity change, negative = inhibition [1] -0.575% | activity change, negative = inhibition [2] 0.343% | activity, negative = inhibition [3] 2.69% | Potency [4] > 20.6 µM

O=C(O)c1cc2n(n1)C(C(F)(F)F)CC(c1ccccc1)N2 (stereo not given)
inactive: activity change, negative = inhibition [1] 3.84% | activity change, negative = inhibition [2] -0.387% | activity, negative = inhibition [3] -1.46% | Potency [4] > 20.6 µM

COc1ccccc1C1(CC(=O)N2CCOCC2)CCOC(C(C)C)C1 (stereo not given)
inactive: activity change, negative = inhibition [1] 3.63% | activity change, negative = inhibition [2] 13.2% | activity, negative = inhibition [3] -0.0907% | Potency [4] > 20.6 µM

CCc1cc2c(=O)c(-c3cscn3)coc2c(CN(C)C)c1O
inactive: activity change, negative = inhibition [1] 26.5% | activity change, negative = inhibition [2] -7.56% | activity, negative = inhibition [3] 10.5% | Potency [4] > 20.6 µM

COc1cc(C)nc(N(C)S(=O)(=O)c2ccccc2Cl)n1
inactive: activity change, negative = inhibition [1] -3.56% | activity change, negative = inhibition [2] -19.3% | activity, negative = inhibition [3] 1.54% | Potency [4] > 20.6 µM

CCN(CC)CCCC1(CN)OCCc2ccccc21 (stereo not given)
inactive: activity change, negative = inhibition [1] 19.8% | activity change, negative = inhibition [2] -16.2% | activity, negative = inhibition [3] 8.19% | Potency [4] > 20.6 µM

COC(=O)C1=C(C)N=C2SC(C)C(=O)N2C1c1cccc(F)c1 (stereo not given)
inactive: activity change, negative = inhibition [1] -23.7% | activity change, negative = inhibition [2] -3.19% | activity, negative = inhibition [3] -1.23% | Potency [4] > 20.6 µM

O=C(NCc1ccco1)c1ccc(=O)[nH]n1
inactive: activity change, negative = inhibition [1] -6.2% | activity change, negative = inhibition [2] -1.91% | activity, negative = inhibition [3] -5.82% | Potency [4] > 20.6 µM

CCOC(=O)c1cnc(SC2CC(=O)N(c3cccc(OC)c3)C2=O)nc1N (stereo not given)
inactive: activity change, negative = inhibition [1] -16% | activity change, negative = inhibition [2] -6.66% | activity, negative = inhibition [3] -12.1% | Potency [4] > 20.6 µM

Cn1c(N)c(C#N)c2c(c1=S)CSC(C)(C)C2
inactive: activity change, negative = inhibition [1] 1.02% | activity change, negative = inhibition [2] -25.2% | activity, negative = inhibition [3] -2.98% | Potency [4] > 20.6 µM

COC(=O)CSc1nc(N)c2c3c(sc2n1)CCCC3
inactive: activity change, negative = inhibition [1] -0.00134% | activity change, negative = inhibition [2] -7.55% | activity, negative = inhibition [3] 29.8% | Potency [4] > 20.6 µM

COC(=O)CC1=NC(=O)CS1
inactive: activity change, negative = inhibition [1] 17.8% | activity change, negative = inhibition [2] -3.72% | activity, negative = inhibition [3] 12.3% | Potency [4] > 20.6 µM

N/C(CCN1CCOCC1)=N/O
inactive: activity change, negative = inhibition [1] 18.7% | activity change, negative = inhibition [2] 2.54% | activity, negative = inhibition [3] -0.113% | Potency [4] > 20.6 µM

CN(C1CCS(=O)(=O)C1)S(=O)(=O)c1cccc2nsnc12 (stereo not given)
inactive: activity change, negative = inhibition [1] -3.76% | activity change, negative = inhibition [2] 18.9% | activity, negative = inhibition [3] 1.43% | Potency [4] > 20.6 µM

Cc1onc(-c2ccccc2Cl)c1C(=O)N1CCN(c2nc3ccccc3s2)CC1
inactive: activity change, negative = inhibition [1] -24.2% | activity change, negative = inhibition [2] -4.08% | activity, negative = inhibition [3] -3.09% | Potency [4] > 20.6 µM

O=C1CCC(=O)N1CN(Cc1ccco1)CN1C(=O)CCC1=O
inactive: activity change, negative = inhibition [1] 7.15% | activity change, negative = inhibition [2] 5.38% | activity, negative = inhibition [3] 0.484% | Potency [4] > 20.6 µM

CN(C)S(=O)(=O)Nc1ccc(NS(=O)(=O)N(C)C)c(S(=O)(=O)c2ccccc2)c1
inactive: activity change, negative = inhibition [1] -9.87% | activity change, negative = inhibition [2] -5.57% | activity, negative = inhibition [3] 21.4% | Potency [4] > 20.6 µM

COc1ccccc1-n1c(=O)c2c3c(sc2n2c(SC)nnc12)CCC3
inactive: activity change, negative = inhibition [1] 6.29% | activity change, negative = inhibition [2] -21.2% | activity, negative = inhibition [3] 14.3% | Potency [4] > 20.6 µM

Cn1c(=O)c2c(nc(NCc3ccc4c(c3)OCO4)n2Cc2ccccc2F)n(C)c1=O
inactive: activity change, negative = inhibition [1] -24.1% | activity change, negative = inhibition [2] -14% | activity, negative = inhibition [3] -25.4% | Potency [4] > 20.6 µM

Cc1cc(C(=O)O)c(CSc2ncn[nH]2)o1
inactive: activity change, negative = inhibition [1] 12.5% | activity change, negative = inhibition [2] 19.7% | activity, negative = inhibition [3] 8.82% | Potency [4] > 20.6 µM

CN(C)c1ccc(C2C3C(=O)N(c4ccc(C(=O)O)cc4)C(=O)C3ON2c2ccccc2)cc1 (stereo not given)
inactive: activity change, negative = inhibition [1] -1.48% | activity change, negative = inhibition [2] 17.3% | activity, negative = inhibition [3] 5.33% | Potency [4] > 20.6 µM
